Source: PubChem (National Center for Advancing Translational Sciences (NCATS))
Shown are actives, neighbours in structure and some others; about 3% of the full set was active somewhere.
D3 ag: agonists of human D3 dopamine receptor | P35462 | D3R DiscoveRx beta-arrestin cells, luminescence, 90 min | max activation, % | 410,000 compounds, 0.58% hits; in the data active means max activation above about 30%; further: 0% is about no effect
Target sequence (P35462 whole entry, looked up): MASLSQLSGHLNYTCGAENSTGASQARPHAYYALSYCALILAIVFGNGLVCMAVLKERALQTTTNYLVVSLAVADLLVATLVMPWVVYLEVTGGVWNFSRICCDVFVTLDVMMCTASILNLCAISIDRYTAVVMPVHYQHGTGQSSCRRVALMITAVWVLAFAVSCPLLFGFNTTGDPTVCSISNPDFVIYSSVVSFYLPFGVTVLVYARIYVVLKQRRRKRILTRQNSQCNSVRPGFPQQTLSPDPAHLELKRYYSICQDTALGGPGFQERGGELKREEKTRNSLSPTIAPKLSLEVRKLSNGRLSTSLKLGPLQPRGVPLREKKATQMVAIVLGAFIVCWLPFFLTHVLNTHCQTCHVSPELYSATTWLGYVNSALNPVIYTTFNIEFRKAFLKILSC
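Agonist mode: compounds and dopamine controls were applied to plated cells for 90 min at 37 degrees C after an overnight attachment at 1500 cells/well. Luminescent read-out followed 30 - 60 minutes at room temperature with DiscoveRx detection reagent.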
D3 antag: D3 dopamine receptor (human) antagonism | P35462 | D3R cells, DiscoveRx beta-arrestin luminescence, antagonist mode; stronger effect = lower value | max response, negative = inhibition, % | 360,000 compounds, 2.5% hits | AID 652054; in the data active means max response below about -50%; inconclusive means no clear call, values can overlap the other calls; further: on the % scale 0 is the no-effect control and ±100 the full control effect
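Cells expressing the human receptor were seeded at 1500 cells/well, incubated overnight at 37 degrees C in 5% CO2, then exposed to library compounds with dopamine controls for 90 minutes at 37 degrees C before luminescent detection.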
Nrf2 ARE act: Nrf2 pathway activation; Potency, µM (doses to about 46.1 µM), inactives show at the top dose activation, usual class: activators; AREc32 ARE-luciferase reporter (MCF7-derived line), luminescence, 24 h; 410,000 compounds, 0.31% hits; further: potency means the concentration at half of the fitted maximal effect; % of control where 0% means no effect; nearly all actives have a fitted effect of over 65% in size
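Each well held 1000 AREc32 cells, which were incubated with compound for 24 hr at 37 deg C after overnight attachment, and ARE reporter activity was quantified by firefly luciferase luminescence.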
Glioma ERSR ind: inducers of ER stress response in human glioma cells | 420,000 compounds, 0.02% hits | U87-MG GRP78 promoter luciferase reporter, 16 h | Potency, µM, inactives show top-dose activation, most hits filed as activators; further: potency means the concentration at half of the fitted maximal effect; series mostly up to about 76 µM; % of control where 0% means no effect; nearly all actives have a fitted effect of over 35% in size
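Stably transfected U87-MG human glioma cells carrying a GRP78-based luminescent sensor were seeded at 1000 cells/well, pin-dosed with compounds and incubated 16 h. Luciferase reagent was then added, and end-point luminescence was read after 10 min at room temperature.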
The depositor's hits bear a star; ? = inconclusive; / = no result given; [ ] = dose if it differs, or a comment. Unless noted, the call rests on the fitted dose curve; in most records, active means well fitted curve in the direction sought with a large enough effect; inconclusive means small, poorly fitted or top-dose-only effect, or another doubt; inactive means no such curve, though single readings can be large; an effect the other way counts as inactive or inconclusive.

SMILES | D3 ag | D3 antag | Nrf2 ARE act | Glioma ERSR ind
CC(=O)c1ccc(OCC(O)CN2CCc3ccccc3C2)cc1 (configuration not stated) | -16.8 | -83.7* | -0.4% | 0.6%
Cc1cccc(CNC(=O)c2cnn(-c3nccc(-c4cccs4)n3)c2C2CC2)n1 | / | / | / | -5.4%
O=C1C(Cc2ccccc2)Nc2ncnc(N3CCOCC3)c2N1Cc1ccccc1 (configuration not stated) | -1.1 | -29.0 | 0.3% | -3.2%
CN(C)S(=O)(=O)c1cc(NC(=O)CN2CCN(c3ccccc3)CC2)ccc1Cl | 63.7* | 8.7 | 4.3% | 6.7%
Cc1nc(-c2cccc(NC(=O)Nc3ccc([N+](=O)[O-])cc3)c2)no1 | -2.1 | / | -0.1% | 5.2%
c1cc2[nH]snc2c2nc(C3CC3)nc12 | 33.9* | 24.3 | 2.3% | 0.7%
COc1cc(CN2CCCC(CO)(Cc3ccccc3)C2)ccc1O (configuration not stated) | -10.6 | ? | -0.5% | -1.1%
COC(=O)c1c(-c2ccc(Cl)cc2)noc1N1CCN(c2ccccc2OC)CC1 | 28.3 | / | 0.2% | -3.4%
O=Cc1c(Sc2ccccn2)nc2ccccn2c1=O | 2.7 | -51.7* | ? | -13.0%
Cc1ccc(NC2=C(Cl)C(=O)c3ccccc3C2=O)cc1 | -1.6 | ? | ? | -11.4%
Clc1ccc(OCCNCCc2ccccc2)cc1 | 11.1 | -59.2* | -0.4% | -1.1%
O=C(NCc1ccco1)c1nc2ccccc2s1 | 2.5 | -7.6 | 12.6µM* | 0.3%
CC[C@H](C)Cc1cn([C@@H](CCCN=C(NC(=O)OC(C)(C)C)NC(=O)OC(C)(C)C)C(=O)NCCCCCCCCCCC(=O)N2CCN(C(=O)OC(C)(C)C)CC2)nn1 | -8.9 | 26.0 | -3.8% | -2.8%
c1cc2c(cc1CN1CCN(C3CCCCCC3)CC1)OCO2 | -16.0 | -51.3* | 0.1% | -1.4%
COC(=O)C1=C(C(=O)OC)[C@@H]2N(C)c3ccccc3[C@@]23C[C@@H](CO)N(C(=O)C2CCC2)C3=N1 | -19.6 | -52.6* | 0.5% | -5.3%
COCCNC(=O)C1CCCN(C(=O)Cc2ccc(F)cc2)CC1 (configuration not stated) | 9.9 | 28.0 | -0.1%[9.22 µM] | -3.3%
CCOc1cccc2sc(N(CCN(C)C)C(=O)c3cc4ccccc4cc3OC)nc12 | -14.9 | -70.6* | 2.7% | -11.5%
CCCCn1c(-c2ccc(C)cc2)c(C)n2c3c(=O)n(C)c(=O)n(C)c3nc12 | 6.7 | / | 2.7% | -2.5%
CCOC(=O)C1CCN(c2ccccc2CN2CCN(c3ccccc3OCC)CC2)CC1 | -10.7 | -75.0* | -0.6% | -7.7%
O=C1CCN(CCc2ccccc2)CCN1[C@H](CSc1ccc(Br)cc1)Cc1ccccc1 | -51.9 | -56.9* | 3.5% | -3.5%
O=C(N[C@@H]1c2ccccc2C2(CCN(Cc3c(O)ccc4ccccc34)CC2)[C@H]1O)c1ccccc1 | / | / | / | -0.9%
CN(C)C/C=C(/c1ccc(Br)cc1)c1cccnc1 | -88.3 | -104.8* | 3.3% | -3.0%
CN(CC(=O)Nc1cc(S(=O)(=O)N2CCCC2)ccc1Cl)Cc1ccc2c(c1)OCO2 | -19.2 | -28.2 | 0.0% | -5.1%
O=C(N/N=C/c1c[nH]c2ccccc12)c1cc(-c2ccc(-c3ccccc3)cc2)n[nH]1 | 34.9* | 15.8 | 17.7% | -4.8%
N#C/C(=C1/SC[C@@H](c2ccc(Cl)cc2Cl)S1)n1ccnc1 | 4.1 | / | / | -4.5%
SMILES | D3 ag | D3 antag | Nrf2 ARE act | Glioma ERSR ind
COCC(C)NCc1cc2ccc(OC)cc2nc1N1CCN(c2ccc(F)cc2)CC1 (configuration not stated) | / | / | / | -7.7%
Oc1oc(-c2ccco2)nc1C=Nc1ccccc1 | -31.4 | -23.5 | 12.6µM* | 2.8%
Cc1ccc(-c2noc(CCC(=O)NCCN3CCOCC3)n2)cc1 | -4.3 | 5.5 | 0.1% | -2.7%
COc1cccc(C(=O)OC(C)CN2CCCC2)c1 (configuration not stated) | -2.3 | -6.3 | -0.7% | -2.7%
CC1(C)C2CCC1(CS(=O)(=O)N1CCOCC1)C(=O)C2 (configuration not stated) | 36.3* | 14.7 | -0.5% | -4.2%
O=C(Nc1ccc(Cl)c(Cl)c1)C1CCN(C(=O)c2ccco2)CC1 | -12.7 | -80.7* | 7.7% | -1.4%
CCC(=O)OC1CCC2C3CCc4cc(O)ccc4C3CCC12C (configuration not stated) | / | / | / | -4.9%
CCC1(C2CCN(C(=O)c3ccc(C)cc3C)CC2)NC(=O)N(CCc2scnc2C)C1=O (configuration not stated) | / | / | / | -3.2%
O=C(NCC1(N2CCOCC2)CCCC1)c1cnn(-c2nccc(-c3cccs3)n2)c1C1CC1 | / | / | / | -3.2%
CCOC(=O)C(=CNc1cc(C)nn1-c1ccccc1)C(=O)OCC | 97.6* | 20.4 | 0.7% | -3.3%
CCOC(=O)c1c(CN2CCCCC2)n(C)c2cc(Br)c(O)c(CN(C)C)c12 | -10.2 | -67.8* | 3.7% | -3.2%
FC(F)(F)c1cccc(Sc2nc(-c3ccccc3)nnc2C(F)(F)F)c1 | -8.1 | -61.3* | 1.9% | 3.8%
